Experiments:
Assay in all cases: PBM binding z-score (relative to random genomic background probes); higher = stronger binding; sequences stand for … in GC…GCGATTGACAGCGTAGAATGAAGG
[1] = tested on: RARb homodimer (NR concentration 270 nM)
Method in brief: (§1)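 Regression normalization was applied to scanned fluorescence from custom Agilent 4×180K protein-binding microarrays. Before scanning, arrays were incubated 1 h with ligand-free nuclear receptor dimers, and binding was detected with antibodies against each partner (one per run). Binding z-scores use the random background probes as reference.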

[2] = tested on: RARg:RXRa (NR concentration 270 nM, RXRa partner concentration 90 nM)
Method in brief: as §1

[3] = tested on: RARg homodimer (NR concentration 270 nM)
Method in brief: as §1

[4] = tested on: RXRa DBDmut IVT, anti-RXR (DBD mutation: RXRa K156A/R161A, NR concentration 90 nM)
Method in brief: as §1

[5] = tested on: RXRa homodimer (NR concentration 180 nM)
Method in brief: as §1

[6] = tested on: THRa:RXRa (NR concentration 90 nM, RXRa partner concentration 90 nM)
Method in brief: as §1

[7] = tested on: THRa homodimer (NR concentration 90 nM)
Method in brief: as §1

[8] = tested on: VDR homodimer (NR concentration 270 nM)
Method in brief: as §1

Sequence	PBM binding z-score [1]	PBM binding z-score [2]	PBM binding z-score [3]	PBM binding z-score [4]	PBM binding z-score [5]	PBM binding z-score [6]	PBM binding z-score [7]	PBM binding z-score [8]
AGAGACAGGTGATGAAGGTAACTCAGGCTATCAT	0.746	0.284	0.541	-0.709	0.56	1.25	0.485	0.0584
CATACAGGGTCAGCTAGGCCAGAATAGGGACGGC	3.37	4.33	4.34	1.53	4.26	3.04	1.13	0.805
CTCGAAAGGTCGGTTGTGGTGAGTATACGGATAA	1.92	2.21	2.35	1.08	1.79	2.66	0.291	0.903
TGTCAAAGTTCAAAGGTAACCTAAGTATCCACAC	3.92	6.15	5.71	4.52	7.11	3.64	0.627	3.92
CAACCTAGGTCACAGAGGTCAAAGTCCGTGCGTA	5.82	7.61	7.92	3.68	8.52	4.55	3.1	7.57
TCTTGTAGATCAATAGAGGTAAAGAAAGTGCGCT	-0.162	0.0817	0.0168	0.436	0.364	1.9	-0.539	-0.6
GCTTGTAGATCAATGTTAAGAAAGACTAAGCTAA	-0.892	-0.411	-0.155	0.255	-0.609	-0.166	-1.2	-0.713
TCGAGTAGGTTACCAATGGGGCATTCGGCTTTCT	0.464	1.01	0.0889	0.423	0.335	-0.119	-0.584	-0.411
GCTAGCAGGCCATTTGGGTCACTCTATGACGGGC	1.56	0.776	0.994	-0.157	0.463	1.4	0.526	0.578
AGTCAAAGTTCACTAGGTAAAGTAAGATTCAGCT	3.32	4.93	5.48	4.25	4.02	1.75	0.0953	3.61
TCGAGTAGGTTACCAATGGCGCATTCAGCTTTCT	0.00418	0.036	0.0712	0.461	0.351	-0.246	-0.453	-0.613
CGTCCAAGGTCAGAGAGGTCAGTGATTGCCGAGT	5.16	6.26	7.26	3.31	5.33	4.13	3.03	5.48
CTAGACAGGTGAAAGGTAACTCAGTCTGGTACGC	0.55	1.36	0.619	-0.39	2.23	0.865	-0.398	-0.464
CGAACTAGGTCAGAACAGGACAGGGAAGGATGAT	2.37	2.58	2.91	0.62	1.26	3.92	0.578	0.472
AATACAGGGTCACCGTAGGCCAGAGTACGCACAG	3.94	6.08	5.9	2.62	7.11	4.55	1.77	2.81
TCATATAGGTAAAGGTGAAAGACGAACGATATGA	0.974	1.51	1.34	0.604	1.85	1.04	-0.601	-0.0355
CGAACGAGGGCATGAGTTTATAGCAAATGCCGAT	1.15	1.31	1.81	3.01	1.07	1.42	0.067	4.17
TCTATTAGTTGATTCGGGCAACCGAAACAGCGGA	0.249	0.385	0.285	1.15	0.328	0.247	0.0848	0.228
CGGACTGGGGCATAAGGTTACCATAAGCCAGCCC	1.94	1.83	1.21	-0.836	1.29	2.18	1.39	-0.454

Sequence	PBM binding z-score [1]	PBM binding z-score [2]	PBM binding z-score [3]	PBM binding z-score [4]	PBM binding z-score [5]	PBM binding z-score [6]	PBM binding z-score [7]	PBM binding z-score [8]
TCTGCTAGGTCAACGATGGTCAGCTATTCTGCTA	3.16	3.99	4.93	0.833	2.46	3.03	0.599	-0.371
CCTAACGGGTCACGAGGTTATAGCACGACGAGCG	3.65	5.84	4.93	1.5	6.09	3.44	0.791	1.91
TCAGGCAGGTGAAGGTAACTCAGGTACGCAGTCG	0.705	0.13	-0.00372	0.635	0.357	1.52	0.723	0.051
ATATGTAGGTTATATCCGGGTCATTCAGGCTATG	2.73	3.85	1.81	1.22	2.84	3.82	2.73	3.33
CAAACTAGGTCACCGGAAGATCAAAGTCCGCATG	3.35	4.78	5.35	1.93	3.67	3.63	1.81	0.906
AATACAGGGTCACTAGACCAGAGTAGGTACGAAT	2.96	4.98	4.81	2.68	5.91	3.24	1.08	2.54
TCGAGTAGGTTACTCGGGGCATTCAGCCAACATA	0.524	0.206	0.191	0.42	0.372	1.76	-0.17	0.557
TCTTGTAGAACAAAGGTTAAGAAAGCCGAAGCCT	1.45	1.55	0.851	0.724	2.32	1.05	-0.79	-0.438
CCTACTGGGCCAAAGGTCATTGCTTCCAATGCTC	4.58	5.56	4.3	1.36	5.91	3.37	0.719	2.42
AATACAGGGTCACTAGGCAAGAGTAGGTACGAAT	2.95	5.02	4.81	2.61	5.45	3.48	1.19	2.42
CCTCGGAGGACAGAAGGTCAGAGGTGTCCGCTTT	3.67	3.28	2.68	0.0335	1.71	2.19	-0.0182	0.148
TCTGCTAGGTCAACGATGGCCAGCTAATCTGCTA	2.85	3.75	4.72	0.868	2.35	2.6	0.486	-0.708
CAAACTAGGTCACCGGAAGGTCAGAGTCCGCATG	5.45	7.9	7.02	1.63	5.06	4.19	2.73	2.14
TCTTGTAGAGCAGCAGGTTAAGAAAGCTGGCCAA	-0.584	-0.394	-0.758	-0.623	-0.14	-0.0931	-1.03	-1.08
CCTGCTAGGTCAATGGTCAGCTAGAGCAGCTCGC	2.68	3.14	3.81	1.45	2.19	2.33	0.515	-0.262
TTACCAAGGTGAAGGCCGTTGATCCCTCTGTAGA	0.648	0.161	0.236	-0.411	0.286	1.57	0.252	-0.421
TGAATGAGGTTATAAGGTCAGGGAACGTTGCAAA	4	5.81	4.21	1.11	5.44	4.24	3.73	1.88
GCTAGCAAGCCATTTGGGTCACTCAATGACGGGC	1.36	0.373	0.621	-0.364	0.56	1.51	0.353	-0.322
CGAACTAGGTCATTGCCAGGACAGTGAATAGTAA	2.72	4.1	4.21	2.5	2.73	3.32	1.54	1.49

Sequence	PBM binding z-score [1]	PBM binding z-score [2]	PBM binding z-score [3]	PBM binding z-score [4]	PBM binding z-score [5]	PBM binding z-score [6]	PBM binding z-score [7]	PBM binding z-score [8]
CCAGACAGGTGAAAGGTAACTTAGTCTGGTACGC	0.975	1.23	0.78	0.208	2.05	0.818	-0.205	-0.23
GGAACGAAGGCAAGTTGATAGCAGAGTTTGATGG	-0.711	-0.376	-0.138	0.098	-0.667	-0.824	-1.3	-0.0459
ACTTACGGGTCAACGAGGTTATAGCTCGCGTATA	3.51	5.67	5	2.85	5.91	4.18	1.02	3.7
GCTCTTAGTTGAAAGGGCAACCGAATGATTCTCG	1.96	1.34	1.31	0.899	1.18	0.622	-0.289	0.164
ATCTCCAGGTAAAGATAGTTCAGTGAATGCAAAT	1.03	0.342	0.839	0.0268	-0.000636	1.06	0.451	0.711
ATCTCTGGGTAAAAGTTCAGTGAATCCCGAGGAT	2.6	2.36	2.45	0.812	1.69	0.969	-0.0851	1.53
ATCGAAAGGTTGAAGGTGAGTATACCCACCCGAA	0.919	1.45	1.24	-0.0221	2.38	0.997	-0.184	0.162
GAAACGAGGGCAAAGTTGATAGCATCTGTCGACG	1.33	2.11	1.58	2.66	2.3	1.57	-0.284	1.13
ATCTCTAGGTAACCAATTTCAGTGAATGCCGAAC	0.515	0.324	0.586	0.556	0.198	0.887	0.984	0.312
ATCGAAAGGTCGACGGTGAGTATACCCACCCGAA	2.53	4.19	3.92	0.878	4.27	1.88	-0.262	0.289
GCATCTAGGTAATACAAGGTGAAAGTCCGATTGT	0.893	0.422	0.244	-0.0985	0.576	3.63	1.22	-0.188
CCTAGCTGGTCAAGGTCACACACGCTATAGGTAC	4.06	4.56	4.74	1.82	4.92	3.97	3.76	2.88
ACTAGCAGGCCAAGGATCACTCAAGATTAGTCCG	-0.025	0.215	0.422	-0.378	0.137	-0.0655	-0.556	-0.55
TGAATGAGGTTATAAGAGCAGGGAACGTTGCAAA	0.269	1.47	0.87	0.547	1.87	1.66	0.0456	0.451
TAGCCTAGGTCTTGGGCCAGTATACCACGCGAAC	0.192	-0.191	-0.198	-0.835	-0.0837	0.0232	0.0319	-0.506
CCTGATAGGTCATGGTCAGCTAATCTACAGTATG	3.69	5.08	5.2	1.57	5.33	2.46	0.212	0.195
TTACCAAGGTGAGCTGAGGTCGGTGATCCAACTC	1.46	0.608	0.586	-0.659	0.505	4.31	1.25	0.0612
CCTTACGGGTCAAGGTTATGGCACGGGTGGTACG	3.66	5.06	4.67	1.1	5.31	3	0.804	1.45
CCTGCTAGGTCATGGTCAGCTAGTCTACAGTATG	3.22	4.05	4.82	1.84	2.76	3.03	1.25	0.287
